CRFBP-R2 agonist: agonists of CRF-BP/CRF-R2 complex, primary screen, cell-based, HEK293, calcium dye fluorescence, uHTS; calcium dye fluorescence (FLIPR); percent of saturating CRF peptide response; activation, % at 13.2 µM; 0.46% of 350,000 active; AID 588473, 2011;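 active means activation of at least 50%, plus an integration ratio under a set limit after plate pattern correction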
Myeloid diff MLP: induction of myeloid progenitor differentiation, primary screen, cell-based, flow cytometry, MLPCN library; calls only at 10 µM; ER-HoxA9 myeloid progenitors, lysozyme-GFP differentiation; 1% of 360,000 active;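 active means normalized GFP-positive differentiation at or above the plate's own cutoff, the solvent-only control mean plus 3 SD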;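 further: cells exposed to compound for four days before flow analysis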
IDE cell inh: human IDE inhibitors in live cells, primary screen, fluorescence polarization, HEK cells, FAbetaB substrate. FAbetaB cleavage. inhibition, % at 5.59 µM. 0.41% of 320,000 active;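 active means percent inhibition above the average of all tested compounds plus 3 SD, set per screening campaign, cut at about 16% in these data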;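 further: IDE supplied by intact live HEK cells; FP after avidin binding of uncleaved biotin substrate so inhibition keeps polarization high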
Target sequence (P14735 whole entry, looked up): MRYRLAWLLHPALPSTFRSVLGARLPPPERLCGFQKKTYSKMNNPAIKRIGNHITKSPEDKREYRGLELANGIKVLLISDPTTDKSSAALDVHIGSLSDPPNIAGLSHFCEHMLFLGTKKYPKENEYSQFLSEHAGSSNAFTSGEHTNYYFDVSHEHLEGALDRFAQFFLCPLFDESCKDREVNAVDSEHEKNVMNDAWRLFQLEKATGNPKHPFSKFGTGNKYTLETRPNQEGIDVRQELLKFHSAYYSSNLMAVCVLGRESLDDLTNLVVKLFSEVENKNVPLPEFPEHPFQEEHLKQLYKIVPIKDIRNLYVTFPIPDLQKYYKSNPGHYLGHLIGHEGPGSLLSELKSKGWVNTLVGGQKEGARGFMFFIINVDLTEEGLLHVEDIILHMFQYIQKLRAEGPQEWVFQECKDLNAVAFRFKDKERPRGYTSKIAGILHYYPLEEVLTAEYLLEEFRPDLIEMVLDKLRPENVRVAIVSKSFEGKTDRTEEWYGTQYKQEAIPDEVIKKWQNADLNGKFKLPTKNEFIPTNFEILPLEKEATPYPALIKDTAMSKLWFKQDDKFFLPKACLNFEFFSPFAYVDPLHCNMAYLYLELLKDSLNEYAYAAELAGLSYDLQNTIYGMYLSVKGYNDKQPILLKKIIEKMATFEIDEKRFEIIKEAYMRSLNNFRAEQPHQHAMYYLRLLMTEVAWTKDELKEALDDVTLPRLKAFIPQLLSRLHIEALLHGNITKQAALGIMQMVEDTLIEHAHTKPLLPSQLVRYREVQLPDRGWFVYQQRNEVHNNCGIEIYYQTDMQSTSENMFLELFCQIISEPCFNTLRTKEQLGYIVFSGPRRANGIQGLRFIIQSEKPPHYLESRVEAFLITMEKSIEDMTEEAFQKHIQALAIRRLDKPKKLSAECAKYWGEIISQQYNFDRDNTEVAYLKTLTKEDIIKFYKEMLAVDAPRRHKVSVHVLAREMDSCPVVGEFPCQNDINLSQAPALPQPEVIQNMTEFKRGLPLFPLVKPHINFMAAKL
CRFR2-BP antag: antagonists of CRF-BP/CRF-R2 complex, primary screen, cell-based, HEK293, calcium dye fluorescence, uHTS; inhibition, % at 11.8 µM; 0.59% of 350,000 active; AID 588475, 2011; CRF-induced calcium fluorescence;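 active means inhibition of the ligand-induced calcium signal above about 50% at the single tested concentration, limit read from the data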
IDE cell activ: human IDE activators in live cells, primary screen, fluorescence polarization, HEK cells, FAbeta-B substrate | AID 493087, 2011 | activation, % at 5.96 µM | FAbeta-B cleavage; 0% vehicle, 100% cell-free pure enzyme wells | 0.073% of 340,000 active | Insulin-degrading enzyme (Homo sapiens), P14735;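 active means activation above the mean of all tested compounds plus 3 SD, set per screening campaign, cut at about 17% in these data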
TPT1 inh: Candida albicans TPT1 enzyme inhibitors, primary screen, biochemical, fluorescence polarization. inhibition, % at 5 µM. recombinant caTPT1, FP RNA substrate dephosphorylation. 0.81% of 300,000 active;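 active means inhibition above the mean of all tested compounds plus 3 SD, set per screening campaign, cut at about 24% in these data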
Myeloid diff: inducers of myeloid progenitor differentiation, confirmation, cell-based, GFP/Mac1 flow cytometry, cherry pick 01 | shares compounds with Myeloid diff MLP | calls only | AID 651706, 2012 | 2% of 2,300 active | ER-HoxA9 myeloid progenitors, GFP/Mac1 double-positive flow;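 active means share of green or green-and-red cells above 9 and 9% in run 1 or 4 and 3% in run 2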
GFP autofluor: counter-screen for myeloid differentiation promoters: compound fluorescence. 7.4% of 2,300 active. fluorescence response, % (concentration not given with the values). ER-HoxA9 myeloid progenitors, no estrogen, GFP autofluorescence flow cytometry; vehicle wells 0%, positive control 100%. shares compounds with Myeloid diff MLP;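 active means over 5% cells positive for green fluorescent reporter, or over 2% positive for both it and APC stain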
Large screens that a line does not name were inactive (follow-up assays come after a bar, where shown). This is a sample that favours compounds with a hit; in the whole collection about 2.6% have one here.

COc1ccccc1-c1cc(NC=O)c2ncc(-c3ccc(S(C)(=O)=O)cc3)n2c1	none (no result: CRFBP-R2 agonist, IDE cell inh, CRFR2-BP antag, IDE cell activ, TPT1 inh)
CC/C(=C1/C(=O)CC(C)(C)C(C(=O)OC)C1=O)N1CCCC1 (stereo not given)	none | Myeloid diff inactive | GFP autofluor inactive
C/C(=N\NC(=O)C1CCCN(S(=O)(=O)c2ccccc2)C1)c1ccccn1 (stereo not given)	none (no result: Myeloid diff MLP) | Myeloid diff inactive | GFP autofluor inactive
CC1CCCN(CCCNC(=O)c2ccc3c(c2)N(Cc2cccc(Cl)c2)C(=O)c2ccccc2S3=O)C1 (stereo not given)	none (no result: IDE cell inh, IDE cell activ, TPT1 inh) | Myeloid diff inactive | GFP autofluor inactive
C[C@@H]1CCCCO[C@H](CN(C)C(=O)C2CCCCC2)[C@@H](C)CN([C@H](C)CO)C(=O)c2cc(N(C)C)ccc2O1	none (no result: IDE cell inh, IDE cell activ, TPT1 inh) | Myeloid diff inactive | GFP autofluor inactive
COc1ccc(OC)c2c1C(=O)c1ccccc1C2=O	none (no result: Myeloid diff MLP, IDE cell activ)
COc1ccc(NCc2nnc(-c3ccccc3)o2)cc1	none
CN(C)CCCNC(=O)/C(=C\c1ccc(-c2cccc([N+](=O)[O-])c2)o1)NC(=O)c1ccccc1	none
COc1ccc2cc(/C(C)=N/NC(=S)Nc3cc(S(=O)(=O)N4CCOCC4)ccc3N3CCOCC3)ccc2c1	none (no result: CRFBP-R2 agonist, Myeloid diff MLP, CRFR2-BP antag, IDE cell activ)
O=C(NCc1ccccc1)C12CN(Cc3ccccc3)CC1C(c1cccc([N+](=O)[O-])c1)=NO2 (stereo not given)	none | Myeloid diff inactive | GFP autofluor inactive
CCCSc1nc(C)c2cc(C)cc(C)c2n1	Myeloid diff MLP active | Myeloid diff inactive | GFP autofluor inactive
CCn1c(=O)c(=O)n(CC)c2cc(S(=O)(=O)Nc3cccc(OC)c3)ccc21	Myeloid diff MLP active | Myeloid diff inactive | GFP autofluor inactive
Cc1cc(C)nc(/N=C(\N)Nc2ccccc2-c2ccccc2)n1	Myeloid diff MLP active | Myeloid diff inactive | GFP autofluor inactive
O=C(NN1C(=O)c2ccccc2NC1c1ccco1)c1ccccc1 (stereo not given)	Myeloid diff MLP active | Myeloid diff inactive | GFP autofluor inactive
COc1cccc(NC(=S)N2CCN(C(c3ccccc3)c3ccccc3)CC2)c1	none | Myeloid diff inactive | GFP autofluor inactive
Cc1ccc(NC(=O)CCc2nnc3ccc(N4CCC5(CC4)OCCO5)nn23)cc1F	none
Cc1cc(C(=O)CN2C(=O)NC3(CCCC3)C2=O)c(C)n1-c1ccc2c(c1)OCO2	none
O=C(O)C1CCCC2CN3CCc4c([nH]c5ccccc45)C3C(O)C21 (stereo not given)	none | Myeloid diff inactive | GFP autofluor inactive
Cc1c(C(=O)O)cccc1-n1c(C)cc(/C=C(/C#N)C(=O)NCc2ccccc2)c1C	none (no result: IDE cell activ)
COc1ccc(Cn2c(=N)c(C(=O)NCC3CCCO3)cc3c(=O)n4ccccc4nc32)cc1 (stereo not given)	none | Myeloid diff inactive | GFP autofluor inactive
Cn1nnnc1Sc1ccc([N+](=O)[O-])cc1Cl	none | Myeloid diff inactive | GFP autofluor inactive
CC1(C)CC(=O)C2=C(C1)NC(=O)NC2c1ccccc1 (stereo not given)	none
CCc1ccc(CNC(=O)CCC(=O)N2Cc3cccc(OC)c3Oc3ncccc32)cc1	none
COc1ccc(-c2ccc(C#N)c(SCC(=O)Nc3sc4c(c3C#N)CCC4)n2)cc1	none
CCOCCn1c(CN(Cc2ccccc2)Cc2ccccc2)nc2c1c(=O)[nH]c(=O)n2C	Myeloid diff MLP active | Myeloid diff inactive | GFP autofluor inactive
CCOc1ccccc1NC(=O)C(OC(=O)c1ccccc1)c1ccccc1 (stereo not given)	none
Cc1cccc(N(C(=O)CNC(=O)c2cccs2)C(C(=O)NC2CCCC2)c2cccnc2)c1 (stereo not given)	none | Myeloid diff inactive | GFP autofluor inactive
Cn1c(-c2ccccc2)c[n+]2c1-c1ccccc1C2	none | Myeloid diff active | GFP autofluor inactive
COc1cc2oc(=O)cc(-c3ccc(-c4ccc(C#N)cc4)cc3)c2c(OC)c1OC	none (no result: IDE cell inh, TPT1 inh) | Myeloid diff inactive | GFP autofluor inactive
CC(=O)Nc1ccc(CN(C)c2c(C)nc3ccc(C(=O)N4CCN(C(C)=O)CC4)cn23)cc1	none (no result: CRFBP-R2 agonist, IDE cell inh, CRFR2-BP antag, IDE cell activ, TPT1 inh)
COc1cccc(C(=O)NC(=S)Nc2ccc3c4c(cccc24)CC3)c1	Myeloid diff MLP active | Myeloid diff inactive | GFP autofluor inactive
CCn1c(SCC(=O)N2CCN(c3ccc(F)cc3)CC2)nc2ccccc2c1=O	none | Myeloid diff inactive | GFP autofluor inactive
COc1cc(COCC(O)CN2CCN(CCN3C(=O)c4cccc5cccc(c45)C3=O)CC2)cc(OC)c1OC (stereo not given)	Myeloid diff MLP active | Myeloid diff inactive | GFP autofluor inactive
COc1cc2c(cc1[N+](=O)[O-])-c1ccc([N+](=O)[O-])cc1C2	none (no result: CRFBP-R2 agonist, IDE cell inh, CRFR2-BP antag, IDE cell activ, TPT1 inh)
CCN(c1ccccc1)S(=O)(=O)c1ccc(C(=O)Nc2cccc(NC(C)=O)c2)cc1	none (no result: TPT1 inh)
CCn1c(-c2sc(-c3ccccc3)nc2C)n[nH]c1=S	Myeloid diff MLP active | Myeloid diff inactive | GFP autofluor inactive
CCCOc1ccc(C(=O)NC(=S)N2CCN(c3cc4c(cc3F)c(=O)c(C(=O)O)cn4CC)CC2)cc1	Myeloid diff MLP active | Myeloid diff inactive | GFP autofluor inactive
COc1ccc2cc(C(C)c3nc4ccccc4c(=O)n3N)ccc2c1 (stereo not given)	Myeloid diff MLP active | Myeloid diff inactive | GFP autofluor inactive
CCSc1nnc(NC(=O)CSc2sc3c(O)cc(=O)[nH]c3c2C#N)s1	none (no result: Myeloid diff MLP)
Cc1ccccc1N(CC(=O)NCCSCc1ccco1)S(C)(=O)=O	Myeloid diff MLP active | Myeloid diff inactive | GFP autofluor inactive
COc1cc2c(cc1OC)C(C)N(C(=O)CCc1c[nH]c3ccccc13)CC2 (stereo not given)	none
COc1ccc(OC)c(S(=O)(=O)N2CCC(C(=O)NCc3ccccc3)CC2)c1	none | Myeloid diff inactive | GFP autofluor inactive
COc1cc(OC)cc(C(=O)NCC(=O)N2CC=C(c3ccccc3)CC2)c1	Myeloid diff MLP inconclusive (no result: IDE cell inh, TPT1 inh)
O=C(CSc1nc2ccccc2s1)CSc1nc2ccccc2s1	none
Cc1ccc(OCCNC(=O)c2ccccc2F)cc1	none
CCCn1c(SCC(=O)NC(C)(C)C)nnc1C(C)C	none
CCn1c(=O)c(C(=O)NC(C)c2ccccc2)c(O)c2ccccc21 (stereo not given)	Myeloid diff MLP active (no result: IDE cell inh, TPT1 inh) | Myeloid diff inactive | GFP autofluor inactive
CCN(CC)C(=O)CSc1nc(-c2ccccc2)ccc1C#N	none
CCN1CCC[C@H]1CNCCCn1cnc2c(SC)ncnc21	none (no result: IDE cell inh, IDE cell activ, TPT1 inh)
CCOC(=O)Cc1csc(NS(C)(=O)=O)n1	none | Myeloid diff inactive | GFP autofluor inactive

Bioassay records (PubChem BioAssay)
